# Measurements from the supplement of paper PMC9135407.
# “And” between values parts separate entries of the source, which are not always exact repeats. Equal entries are not always repeated. Out of some 5,800 compounds screened, about 620 (11%) showed activity. This is one part of a sample in which actives are shown more often than they occur. A number with no mark means an inactive call.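 The calls were made as follows: active = score above a cut-off or among the top three wells of a plate; in these data no inactive exceeds 0.85.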
# Test system: primary human hepatic stellate cells (donor 1)
# Assay: scaled lipid accumulation score (0 = DMSO-like, 1 = nortriptyline-like); higher = stronger HSC inactivation (lipid re-accumulation), active = hit call of the paper
# Details: 48 h
# [1] = library stock concentration: 1 mM
# [2] = library stock concentration: 3.33 mM
# [3] = library stock concentration: 10 mM
# [4] = library stock concentration: 80 uM
# [5] = library stock concentration: 400 uM
# [6] = library stock concentration: 2 mM
compound,measurement,setting,value
O=C1OC2(c3ccc(O)cc3Oc3cc(OS(=O)(=O)c4c(F)c(F)c(F)c(F)c4F)ccc32)c2ccccc21 (stereo not drawn) [Pentafluorobenzenesulfonyl fluorescein],scaled lipid accumulation score,[1],≤ 0
CO[C@H]1C[C@@H]2CC[C@@H](C)[C@@](O)(O2)C(=O)C(=O)N2CCCC[C@H]2C(=O)O[C@H]([C@H](C)C[C@@H]2CC[C@@H](OC(=O)C(C)(CO)CO)[C@H](OC)C2)CC(=O)[C@H](C)/C=C(\C)[C@@H](O)[C@@H](OC)C(=O)[C@H](C)C[C@H](C)/C=C/C=C/C=C/1C,scaled lipid accumulation score,[2],0.032
same,scaled lipid accumulation score,[3],0.094
CN1CCN(C2CCN(C(=O)Nc3cc(Oc4ccc(NC(=O)C5(C(=O)Nc6ccc(F)cc6)CC5)c(F)c4)ccn3)CC2)CC1 [Golvatinib (E7050)] [listing 1 of 2 here],scaled lipid accumulation score,[3],0.429
CN1CCN(C2CCN(C(=O)Nc3cc(Oc4ccc(NC(=O)C5(C(=O)Nc6ccc(F)cc6)CC5)c(F)c4)ccn3)CC2)CC1 [Golvatinib (E7050)] [listing 2 of 2 here],scaled lipid accumulation score,[2],0.979 (active)
CC/C=C\C/C=C\C/C=C\C/C=C\C/C=C\C/C=C\CCC(=O)NCCO [Docosahexaenoyl Ethanolamide],scaled lipid accumulation score,[1],0.03
COc1cc(OC2CCN(C)CC2)ccc1Nc1ncc2c(n1)n(C1CCCC1)c(=O)n2C [listing 1 of 2 here],scaled lipid accumulation score,[2],0.441
COc1cc(N2CCC(N3CCN(C)CC3)CC2)ccc1Nc1ncnc(Nc2ccccc2S(=O)(=O)C(C)C)n1,scaled lipid accumulation score,[4],≤ 0
same,scaled lipid accumulation score,[5],0.045
same,scaled lipid accumulation score,[6],0.433
same,scaled lipid accumulation score,[3],0.819
COc1cc(OC2CCN(C)CC2)ccc1Nc1ncc2c(n1)n(C1CCCC1)c(=O)n2C [listing 2 of 2 here],scaled lipid accumulation score,[3],1.06 (active)
C[C@H](C(=O)O)c1ccc(-c2ccccc2)c(F)c1 [(S)-Flurbiprofen],scaled lipid accumulation score,[1],0.003
Oc1cccc(-c2nc(N3CCOCC3)c3sccc3n2)c1 [PI3-Kinase .alpha. Inhibitor 2],scaled lipid accumulation score,[1],≤ 0
Nc1ccc(C(=O)Nc2cccc(-c3nc(N4CCOCC4)c4oc5ncccc5c4n3)c2)cn1 [listing 1 of 3 here],scaled lipid accumulation score,[4],≤ -0.009
same,scaled lipid accumulation score,[5],0.031 and ≤ -0.005
same,scaled lipid accumulation score,[6],0.229
same,scaled lipid accumulation score,[2],0.647
Nc1ccc(C(=O)Nc2cccc(-c3nc(N4CCOCC4)c4oc5ncccc5c4n3)c2)cn1 [listing 2 of 3 here],scaled lipid accumulation score,[3],0.995 (active)
Cl.Nc1ccc(C(=O)Nc2cccc(-c3nc(N4CCOCC4)c4oc5ncccc5c4n3)c2)cn1,scaled lipid accumulation score,[6],1.74 (active)
same,scaled lipid accumulation score,[3],1.25 (active)
O=c1cc(N2CCOCC2)oc2c1ccc1ccccc12,scaled lipid accumulation score,[4],≤ 0
same,scaled lipid accumulation score,[5],≤ 0
same,scaled lipid accumulation score,[6],≤ 0
same,scaled lipid accumulation score,[3],≤ 0 and 0.033
CC(C)(O)c1cc2nc(-c3cnc(N)nc3)nc(N3CCOCC3)c2s1,scaled lipid accumulation score,[5],≤ -0.005
same,scaled lipid accumulation score,[6],≤ -0.005
same,scaled lipid accumulation score,[3],0.006
Oc1cccc(-c2nc(N3CCOCC3)c3oc4ncccc4c3n2)c1 [listing 1 of 2 here],scaled lipid accumulation score,[3],0.923 (active)
Cc1c(CN2CCN(C(=O)[C@H](C)O)CC2)sc2c(N3CCOCC3)nc(-c3cnc(N)nc3)nc12,scaled lipid accumulation score,[4],0.079
same,scaled lipid accumulation score,[5],≤ -0.015
same,scaled lipid accumulation score,[6],≤ -0.016
same,scaled lipid accumulation score,[2],≤ 0
same,scaled lipid accumulation score,[3],≤ 0 and ≤ -0.016
Oc1cccc(-c2nc(N3CCOCC3)c3oc4ncccc4c3n2)c1 [listing 2 of 2 here],scaled lipid accumulation score,[4],0.118
same,scaled lipid accumulation score,[5],0.051 and ≤ -0.005
same,scaled lipid accumulation score,[1],≤ 0
same,scaled lipid accumulation score,[6],≤ -0.009 and ≤ -0.005
same,scaled lipid accumulation score,[2],0.203 and 0.016
same,scaled lipid accumulation score,[3],0.796 and 0.279
O=c1cc(N2CCOCC2)oc2c1ccc1ccccc12 [DNA-PK Inhibitor II],scaled lipid accumulation score,[2],≤ 0
COc1ccc(-c2nc(N3CCOCC3)c3sc(CN(C)c4ncc(C(=O)NO)cn4)cc3n2)cn1,scaled lipid accumulation score,[4],0.745
same,scaled lipid accumulation score,[5],0.648
same,scaled lipid accumulation score,[6],0.67
same,scaled lipid accumulation score,[2],0.439
same,scaled lipid accumulation score,[3],0.447 and 0.588
Nc1ccc(C(=O)Nc2cccc(-c3nc(N4CCOCC4)c4oc5ncccc5c4n3)c2)cn1 [listing 3 of 3 here],scaled lipid accumulation score,[3],0.915 (active)
CC(Cc1ccc(O)c(O)c1)C(C)Cc1ccc(O)c(O)c1 (stereo not drawn) [Nordihydroguaiaretic Acid],scaled lipid accumulation score,[1],0.042
